Screening data: PubChem BioAssay, National Center for Advancing Translational Sciences (NCATS)
RXFP1 antag: blocks the human relaxin receptor RXFP1 | AID 1259400 | activity change, negative = inhibition, % at 57.5 µM | HEK293-RXFP1, relaxin-stimulated cAMP HTRF, 30 min; active compounds read low | Q9HBX9 | hit rate 0.59% among 350,000;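 active = activity change of -60% or lower, but not beyond a set lower limit; inconclusive = change between -60% and -40%, or beyond the set limit; inactive = change above -40%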; note: % is set by controls: 0 for no effect and ±100 for the full control effect
Target sequence (Q9HBX9 whole entry, looked up): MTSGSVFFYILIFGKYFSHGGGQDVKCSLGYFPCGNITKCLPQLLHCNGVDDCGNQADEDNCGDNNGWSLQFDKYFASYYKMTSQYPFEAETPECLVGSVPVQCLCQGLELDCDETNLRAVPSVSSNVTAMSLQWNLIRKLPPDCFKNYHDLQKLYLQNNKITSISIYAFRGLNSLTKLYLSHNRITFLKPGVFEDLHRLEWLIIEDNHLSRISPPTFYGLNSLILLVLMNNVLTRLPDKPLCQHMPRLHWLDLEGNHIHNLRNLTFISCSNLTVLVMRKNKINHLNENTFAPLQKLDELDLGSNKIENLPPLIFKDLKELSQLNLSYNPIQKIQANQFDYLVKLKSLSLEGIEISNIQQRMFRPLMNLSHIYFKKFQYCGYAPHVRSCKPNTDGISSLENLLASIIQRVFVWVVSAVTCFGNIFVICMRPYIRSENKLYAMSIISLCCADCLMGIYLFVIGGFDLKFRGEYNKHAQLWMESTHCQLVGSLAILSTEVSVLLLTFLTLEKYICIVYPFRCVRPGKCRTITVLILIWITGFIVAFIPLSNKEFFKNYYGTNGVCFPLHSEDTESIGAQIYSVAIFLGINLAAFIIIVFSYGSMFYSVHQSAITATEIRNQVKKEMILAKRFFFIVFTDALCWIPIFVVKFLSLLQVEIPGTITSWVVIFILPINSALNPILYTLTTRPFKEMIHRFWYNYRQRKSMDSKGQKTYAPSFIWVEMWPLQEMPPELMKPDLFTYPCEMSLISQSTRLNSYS
gsp ag: activates gsp, the McCune-Albright syndrome mutation. gsp mutant cells, cAMP HTRF, 30 min. Potency, µM (series often up to 76.9 µM), for the others: at the highest dose activation (cAMP increase), hits mostly activators. hit rate 0.13% among 340,000; active = well fitted activation curve with a large enough effect; inconclusive = small, poorly fitted or top-dose-only effect, or another doubt; inactive = no such curve, though single readings can be large or run the other way; cell line not stated here;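 note: phosphodiesterase inhibitor Ro 20-1724 added with compounds to block cAMP breakdown; potency is the fitted concentration of half-maximal effect; nearly all actives have a fitted effect of over 60% in size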
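Cells in DMEM/10% FBS with G418 were pretreated with compounds in DMSO plus […] (300 uM stock) for 30 min at 37C. cAMP was measured by HTRF (cAMP-d2 plus anti-cAMP antibody-K) after 30 min at room temperature.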
pAkt inh: blocks phosphorylation of Akt; activity change, % for hits at 50 µM; Neuro2A IGF-stimulated pAkt S473 HTRF, 20 min; active compounds read low; hit rate 0.32% among 360,000; in the data active = activity change below about -80%; inconclusive = mostly about -51% to -80%; note: % is set by controls: 0 for no effect and ±100 for the full control effect
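Single-point screen (50 µM final compound) in Neuro2A cells stimulated 20 min with 6 nM IGF at 37 deg C. After lysis, Ser473-phosphorylated Akt read by HTRF (ex 330 nm, em 615/665 nm) as the 665/615 ratio.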
gsp antagonist: antagonizes gsp, the McCune-Albright syndrome mutation; gsp-mutant cells, cAMP HTRF, 30 min; Potency, µM (top dose mostly 76.9 µM), inactives show at the highest dose activity change, negative = inhibition, actives largely listed as inhibitors; hit rate 0.4% among 340,000; calls by dose curve; cell line not stated here;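 note: intracellular cAMP measured with PDE inhibitor Ro 20-1724 present during compound exposure; potency is the fitted concentration of half-maximal effect; % is set by controls: 0 for no effect and ±100 for the full control effect; nearly all actives have a fitted effect of over 65% in size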
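Measurement of cellular cAMP by homogeneous time-resolved fluorescence following a 30 min compound exposure at 37C. The PDE inhibitor […] was present throughout; the assay buffer was DPBS with 0.05% BSA and 0.005% Tween 20.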
RXFP1 agonist: activates the human relaxin receptor RXFP1 | HEK293T-RXFP1 cAMP TR-FRET, 30 min; response scale: percent of porcine relaxin response, buffer zero | hit rate 0.3% among 370,000 | Q9HBX9 | Potency, µM (titrated, usually from 57.5 µM), for the others: at the highest dose activation, actives largely listed as activators; active = well fitted activation curve with a large enough effect; inconclusive = small, poorly fitted or top-dose-only effect; note: potency is the fitted concentration of half-maximal effect; % is set by controls: 0 for no effect and ±100 for the full control effect; nearly all actives have a fitted effect of over 60% in size
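HEK293T cells stably expressing RXFP1 were pretreated with the PDE4 inhibitor Ro 20174, exposed to compounds for 30 min at 37C, lysed, and cAMP was read by TR-FRET. Data normalized to buffer (basal) and 29 nM porcine relaxin (100%).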
* hit, by the source's call; i = inactive; ? = inconclusive; / = no result shown; [ ] = remark or other dose. An excerpt weighted towards active compounds, which were near 1.2% of everything screened.

SMILES	RXFP1 antag	gsp ag	pAkt inh	gsp antagonist	RXFP1 agonist
CCC(=O)c1ccc(OCC(=O)Nc2cccc(S(=O)(=O)N(C)c3ccccc3)c2)cc1	10	-3%	i	28µM*	-1%
COC(=O)c1nn(-c2ccccc2)c(Sc2ccccc2)c1/C=N/O	-10	18%	-107%*	0%	2%
C=C1C(=C/C=C2\CCC[C@]3(C)[C@@H]([C@H](C)/C=C/[C@@H](O)C4CC4)CC[C@@H]23)C[C@@H](O)C[C@@H]1O	-72*	/	/	/	/
N#CC1=C(N)OC2=C(C(=O)CCC2)C1C1C=CCCC1 (stereo unspecified)	2	4%	-110%*	2%	1%
Cc1ccccc1CSc1cn(CC(=O)N2CCCCC2)c2ccccc12	-35	/	/	/	-2%
COCCN(CCOC)S(=O)(=O)c1ccc(C(=O)NC2CCN(Cc3ccccc3)CC2)cc1	-5	14%	-113%*	0%	2%
CN(Cc1ccccc1)C(=O)COC(=O)C1CCN(S(=O)(=O)c2ccc(Cl)c(C(F)(F)F)c2)CC1	-96*	5%[15.4 µM]	i	-4%	0%
CCC(CO)NCc1ccc(OC2CCCC2)cc1 (stereo unspecified)	-4	-22%	i	13%	0%
C/C(=N\NC(=O)c1cccnc1)c1ccc(Br)cc1	-1	-61%	i	2%	0%
O=C(O)c1ccccc1NC(=O)c1cc2ccccc2oc1=O	-14	?	i	32µM*	4%
CC(=O)N(C1=C(Cl)C(=O)c2ccccc2C1=O)C1CCCCC1	-99*	28%[15.4 µM]	i	?	-3%
COC(=O)N/N=C/c1cccc(OCCSc2ccc(Cl)cc2)c1	-62*	3%[15.4 µM]	i	-35%	2%
CCOC(=O)N1CCN(C(=O)CSCC(=O)Nc2nc(-c3cccs3)cs2)CC1	-5	-13%	i	?	0%
Cc1ncc(CO)c2c1Oc1nc(-c3ccccc3)nc(SCC(=O)N3CCOCC3)c1C2	20	?	i	?	2%
O=C1CC(=Nc2ccccc2)NN1c1ccccc1	-7	-26%	i	50µM*	0%
COc1ccc(C(=O)Nc2ccccc2-c2nc3ccccc3s2)c(OC)c1	-2	/	/	/	16%
CCCCNC(=S)NCC(c1ccccc1)c1c[nH]c2ccccc12 (stereo unspecified)	-9	-15%	i	-29%	1%
O=C(NOCC1CC1)c1ccc(F)c(F)c1Nc1ccc(I)cc1Cl	-22	/	/	/	/
Cc1ccc(NC(=O)COc2ccc(/C=N/NC(=O)CSCc3ccccc3)cc2)cc1	-15	1%	i	-9%	-1%
COc1ccc(NC(=O)c2ccc(-c3nn(C)c(=O)c4ccccc34)cc2)cc1	-12	-2%[15.4 µM]	i	-6%	1%
Cc1cc(C)cc(Nc2cc(C(=O)NCc3ccccc3)c3ccccc3n2)c1	/	/	/	/	11%
CCOC(=O)/C(C#N)=C/Nc1ccccc1OC	5	-47%	-98%*	12%	2%
COc1cc(-c2n[nH]c(=S)n2-c2ccc(C)cc2)cc(OC)c1OC	-14	14µM*	i	-8%	-1%
Cc1sc2ncn(CC(=O)NCC(=O)N(C)Cc3ccccc3)c(=O)c2c1C	0	11µM*	i	8%	4%
Cc1ccc(-n2cc(CNCCCn3cccn3)c(-c3cccc(C)c3)n2)cc1	-64*	-12%[15.4 µM]	i	1%	1%
SMILES	RXFP1 antag	gsp ag	pAkt inh	gsp antagonist	RXFP1 agonist
CCCCCCCCn1c2c(c(=N)c3ccccc31)CCC2	-18	26%[15.4 µM]	i	-5%	-1%
CCCCOc1ccccc1Cn1c(=O)oc2ccccc21	-15	-37%	-112%*	-4%	2%
Cc1ccc(NC(=O)c2cc(N3C(=O)CCC3=O)ccc2N2CCOCC2)cc1	2	9%[15.4 µM]	i	-11%	-1%
O=C1C2=C(Nc3ccccc3SC2c2ccco2)c2ccccc21 (stereo unspecified)	-27	-27%	-114%*	-4%	0%
COc1cc(/C=N/NC(=O)Cn2cnc3c2c(=O)n(C)c(=O)n3C)ccc1O	41	22µM*	i	7%	16µM*
COCCNC(=O)CN(c1ccc(C)cc1)S(=O)(=O)c1ccccc1	-6	-1%	/	3%	-1%
O=C(O)CNC(=O)c1ccccc1I	11	/	/	/	/
COc1ccc(C(=O)Nc2sc3c(c2C#N)CCN(C(C)=O)C3)cc1	-3	-6%	i	15%	6%
CC[C@@H](CO)NCCN[C@@H](CC)CO	-9	/	/	/	/
COCCCn1c(=S)[nH]c2ncccc2c1=O	-8	15%	-122%*	12%	1%
COC(=O)c1ccc2c(=O)n(CCCCCC(=O)N3CCN(c4ccccc4)CC3)c(=O)[nH]c2c1	-6	1%	i	8.9µM*	0%
CC(C)C[C@H](NC(=O)c1nc[nH]c1C(=O)NCc1ccccc1)C(=O)OCc1ccccc1	/	/	i	-16%	2%
N#CC1=C(N)OC2=C(C(=O)CCC2)C1c1ccoc1 (stereo unspecified)	-7	-5%[15.4 µM]	i	6%	-1%
N#C/C(=C\c1cccs1)C(=O)c1ccccc1Cl	-61*	-3%	i	-1%	0%
OC1(c2ccc(Cl)c(Cl)c2)C[n+]2ccccc2N1Cc1ccccc1 (stereo unspecified)	-69*	24%[15.4 µM]	i	11%	0%
CCCCNC(=O)OCCNC(=O)NC	1	-12%	-83%*	0%	3%
C[C@]12C(=O)N(c3ccc(F)cc3)C(=O)N1[C@@H]1c3ccccc3OC[C@@H]1[C@H]2c1ccccc1	/	12%	i	3%	1%
O=C1C=CC(=O)N1CCCCCCCCCCN1C(=O)C=CC1=O	-37	9%	i	35µM*	/
COc1ccc(N2C(=O)CC(N3CCOCC3)C2=O)cc1 (stereo unspecified)	3	16%	-110%*	3%	0%
Cc1ccc(CS(=O)(=O)c2ncc(Cl)c(C(=O)Nc3ccc(OC(F)F)cc3)n2)cc1	-66*	-7%[15.4 µM]	i	?	-1%
Cc1ccc(-n2nnnc2C(Cl)c2nnnn2-c2ccc(C)cc2)cc1	-63*	-35%	i	10%	0%
CCOc1ccc(-c2cccc(NS(=O)(=O)c3c(C)cc(C)cc3C)c2)nn1	-1	/	/	/	1%
O=C(NCc1cccc(Cl)c1)c1cc2ccc3cccnc3c2[nH]1	-27	/	/	/	0%
Cc1ccc(C)c(-n2cc(CNCCCn3cccn3)c(-c3ccccc3)n2)c1	-21	-32%[15.4 µM]	i	1%	-1%
CCOCCn1c(SCCc2ccccc2)nc2c1c(=O)[nH]c(=O)n2C	0	-23%	i	-2%	0%
CCOc1ccccc1NC(=O)c1nc(S(=O)(=O)Cc2cccc(C)c2)ncc1Cl	-4	?	i	-24%	0%
O=C(CSCc1cccc(Br)c1)N=Nc1c(O)[nH]c2ccccc12	-5	-24%	i	-19%	-2%
